# Tau ThT inhib – qHTS for Inhibitors of Tau Fibril Formation, Thioflavin T Binding; Potency, µM (highest dose often 57.4 µM), for the others: top-dose activity, negative = inhibition, most hits filed as inhibitors; 270,000 compounds, 2.1% hits; recombinant tau K18 P301L, heparin-induced fibrillization, ThT fluorescence; further: nearly all actives have a fitted effect of over 55% in size
# Target sequence (P10636 561-689 P618L limits assumed): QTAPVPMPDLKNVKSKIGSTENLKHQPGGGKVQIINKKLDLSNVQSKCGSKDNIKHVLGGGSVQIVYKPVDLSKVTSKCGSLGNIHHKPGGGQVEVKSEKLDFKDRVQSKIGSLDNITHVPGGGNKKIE
#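 Recombinant human tau K18 fragment […] carrying P301L, 15 uM unlabeled plus 0.24 uM Alexa 594-labeled, was fibrillized with 20 uM heparin in 100 mM sodium acetate pH 7 for 6 hr at 37 C; 30 uM ThT fluorescence read after 1 hr.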
# Tau fibril FP – qHTS for Inhibitors of Tau Fibril Formation, Fluorescence Polarization. K18 P301L tau heparin fibrillization, Alexa594 FP, 6 h. Potency, µM (titrated, usually from 57.7 µM), inactives show top-dose activity, negative = inhibition, hits mostly inhibitors. 280,000 compounds, 0.39% hits; further: nearly all actives have a fitted effect of over 55% in size
#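 FP of Alexa 594-tau after heparin (20 uM) induction. Substrate: human K18 P301L, 15 uM unlabeled, 0.24 uM labeled. Buffer 100 mM sodium acetate pH 7. 6 hr, 37 C.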
# TR SRC2 fluor cs – Total Fluorescence Counterscreen for Inhibitors of the Interaction of Thyroid Hormone Receptor and Steroid Receptor Coregulator 2; TRb/SRC2 Texas Red total fluorescence interference; Potency, µM (series often up to 106 µM), for inactives: at the top dose fluorescence change, negative = quenching; 280,000 compounds, 0.29% hits; active means well fitted curve in either direction with a large enough effect; inconclusive means small, poorly fitted or top-dose-only effect
#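 Human TRβ ligand-binding domain (0.6 uM) and Texas Red SRC2 peptide (20 nM) in Tris buffer with 1 uM T3 and 5% DMSO were incubated with pinned compound for 5 hr at ambient temperature. Total fluorescence was computed as S + 2P (555/632 nm).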
# GoLoco inh red – qHTS Assay for Inhibitors of RGS12 GoLoco Motif Activity (Red Fluorophore) | Gai1:RGS12 GoLoco peptide FP, rhodamine, 10 min | 230,000 compounds, 0.44% hits | Potency, µM (top dose mostly 61.6 µM), for inactives: at the highest dose activity, negative = inhibition, actives largely listed as inhibitors; active means well fitted inhibition curve with a large enough effect, not every such curve was filed as active; inactive means no such curve, though single readings can be large or run the other way; further: nearly all actives have a fitted effect of over 30% in size
# TRb SRC2 PPI – qHTS for Inhibitors of the Interaction of Thyroid Hormone Receptor and Steroid Receptor Coregulator 2. Thyroid hormone receptor beta (Homo sapiens), P10828. TRbeta-SRC2 peptide binding, fluorescence polarization; receptor liganded with 1 µM T3. Potency, µM (series often up to 106 µM), without a hit: at the top dose activity change, negative = inhibition, most hits filed as inhibitors. 280,000 compounds, 0.065% hits. AID 1469, 2008;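 further: plate controls were bound peptide for no effect and peptide without receptor for full effect; nearly all actives have a fitted effect of over 50% in size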
# Target sequence (P10828 whole entry, looked up): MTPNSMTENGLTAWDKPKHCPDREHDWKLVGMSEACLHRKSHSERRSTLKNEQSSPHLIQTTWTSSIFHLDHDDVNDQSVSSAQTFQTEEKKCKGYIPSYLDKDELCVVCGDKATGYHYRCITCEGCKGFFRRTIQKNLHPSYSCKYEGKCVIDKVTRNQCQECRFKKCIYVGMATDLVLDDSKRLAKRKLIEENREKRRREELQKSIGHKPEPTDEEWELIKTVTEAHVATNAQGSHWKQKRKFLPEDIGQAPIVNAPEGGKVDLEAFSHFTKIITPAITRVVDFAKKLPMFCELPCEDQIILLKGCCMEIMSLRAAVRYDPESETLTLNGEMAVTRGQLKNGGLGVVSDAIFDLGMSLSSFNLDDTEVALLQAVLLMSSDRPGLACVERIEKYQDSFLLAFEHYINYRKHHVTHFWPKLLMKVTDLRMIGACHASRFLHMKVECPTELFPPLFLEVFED
#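 Human TRb LBD (0.6 uM) plus Texas Red-labeled SRC2 peptide (20 nM), 1uM T3, 5% DMSO, 5 hr at ambient temperature. Decreased polarization (555/632 nm) flags inhibition; data normalized to free and bound peptide controls.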
# Tau fluor cs – Counterscreen qHTS for Inhibitors of Tau Fibril Formation, Fluorescence Polarization; 280,000 compounds, 0.93% hits; Potency, µM (titrated, usually from 57.7 µM), inactives show at the top dose activity change, negative = decrease; tau K18 P301L (four-repeat tau fragment) Alexa594 fluorescence, heparin fibrillization; further: nearly all actives have a fitted effect of over 55% in size
#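 Human K18 P301L tau (15 uM unlabeled plus 0.24 uM Alexa 594-labeled, final) in 100 mM sodium acetate pH 7 was mixed with compound and 20 uM heparin and incubated 6 hr at 37 C.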
# * = called active by the depositor; ? = inconclusive; / = no result shown; [ ] = dose if it differs, or a comment. Rows were chosen to be rich in hits. Some 3.2% of all compounds tested hit in one or more screens of this group. Unless noted, the call rests on the fitted dose curve; in most records, active means well fitted curve in the direction sought with a large enough effect; inconclusive means small, poorly fitted or top-dose-only effect, or another doubt; inactive means no such curve, though single readings can be large; an effect the other way counts as inactive or inconclusive. Unless noted, on the % scale 0 is the no-effect control and ±100 the full control effect; potency means the concentration at half of the fitted maximal effect.
SMILES,Tau ThT inhib,Tau fibril FP,TR SRC2 fluor cs,GoLoco inh red,TRb SRC2 PPI,Tau fluor cs
O=C(N/N=C/c1c[nH]c2ccccc12)c1sc2ccccc2c1Cl,?,-2.7%,-7.2%,1.4%,5.9%,8.91µM*[quencher]
CC(C)=CCC[C@@H](C)[C@H]1CC[C@@]2(C)C3=C(CC[C@]12C)[C@@]1(C)CC[C@H](O)C(C)(C)[C@@H]1CC3,/,/,1.7%[201 µM],/,-2.6%[201 µM],/
O=C(Nc1cc(F)ccc1F)c1ccc(CN2CC(=O)N3CCCCC3C2=O)cc1 (configuration not stated),-14.9%,-4.5%,3.8%,/,-3.4%,-17.9%
CCC(C)S(=O)(=O)c1oc(-c2ccc(F)cc2)nc1S(=O)(=O)c1ccc(F)cc1 (configuration not stated),?,-15.9%,1.9%,/,-1.4%,-2.8%
OC1(c2ccc(Cl)c(C(F)(F)F)c2)CCN(CCCC(c2ccc(F)cc2)c2ccc(F)cc2)CC1,/,/,-4.0%,/,-2.2%,/
CS(=O)(=O)N1CCc2cc(C(=O)Nc3ccc(C(F)(F)F)cc3)ccc21,4.1%,?,0.1%,/,-7.4%,-16.2%
O=C(OCn1ncc(Br)c(Br)c1=O)c1ccccc1Cl,8.91µM*,?,-2.2%,-15.8%,-17.8%,-20.1%
CCc1ccc(C(=O)c2cn(CC(=O)Nc3cc(C)ccc3C)c3nc(C)ccc3c2=O)cc1,?,-19.7%,-0.1%,/,-0.1%,-9.0%
CCOC(=O)C1CCCN(c2ccc(NC(=O)c3snc4c(=O)[nH]cnc34)cc2)C1 (configuration not stated),2.82µM*,12.4%,0.6%,44.9%,-11.0%,-27.0%
O=C(/C=C/c1cccnc1)/C=C/c1cccnc1,4.47µM*,?,-0.3%,-27.3%,1.1%,-25.8%
CC1CCN(c2ccc(-c3cccc(NS(=O)(=O)c4ccc(F)cc4F)c3)nn2)CC1,-3.9%,-6.6%,8.91µM*[quencher],/,-19.3%,-19.1%
COc1ccc2nc(N=NC3=C(O)CC(C)(C)CC3=O)sc2c1,15.8µM*,3.3%,-4.3%,15.2%,4.6%,-21.8%
O=C(NCc1ccccc1)c1ccc2c(=O)n(CC3CCCO3)c(=S)[nH]c2c1 (configuration not stated),-13.6%,-4.5%,-4.4%,9.9%,4.0%,-21.2%
Cc1[nH]nc2c1C(c1ccsc1C)C(C#N)=C(N)O2 (configuration not stated),?,1.1%,-4.0%,1.1%,-0.6%,-12.9%
CCOC(=O)c1sc(N/N=C/c2ccccc2)nc1C,?,-2.7%,-0.7%,3.5%,-0.1%,?
O=C1CCC/C1=C/Nc1ccc(Cl)cc1,-13.4%,9.6%,-2.0%,-4.6%,4.2%,-12.3%
CCC1CN(C(=O)N2CCC(C(=O)NCCCc3ccccc3)CC2)c2cc(C)ccc2O1 (configuration not stated),-6.5%,?,-20.4%,/,6.8%,-19.2%
COc1cc(OC)c(NC(=O)C(NS(=O)(=O)c2cccc3nsnc23)c2ccccc2)cc1Cl (configuration not stated),-12.1%,-12.9%,-3.0%,/,4.2%,?
CCn1c(=O)c(=O)[nH]c2cc(C(=O)N3CCN(c4ccccc4F)CC3)ccc21,-7.0%,6.9%,44.7µM*[fluorescent],128.3%,14.1%,0.3%
COc1ccc(NCC(=O)Nc2ccc(C#N)cc2)cc1Cl,?,?,-0.5%,13.5%,-12.7%,14.1µM*[quencher]
CCCC(=O)OCC(=O)Nc1ccc(N=Nc2ccccc2)cc1,10µM*,?,-1.6%[53 µM],3.1%,-0.5%[53 µM],?
Cc1cc(C)c(O)c(Cc2cccc(Cc3cc(C)cc(C)c3O)c2O)c1,/,/,/,3.3%[14.2 µM],/,/
Cc1ccc(NC(=O)C(OC(=O)c2ccc(NC(N)=O)cc2)c2ccccc2)cc1Cl (configuration not stated),?,12.6µM*,-15.6%,0.6%,2.5%,?
Cc1ccc(-n2cc(C(=O)OCc3ccc(F)c(F)c3)c3ccccc3c2=O)cc1,-3.9%,-5.8%,4.6%,/,-1.7%,-1.9%
O=C(CCCc1ccccc1)N1CCN(c2ccc([N+](=O)[O-])cc2)CC1,2.24µM*,-4.5%,-1.2%,5.9%,8.5%,-20.0%
SMILES,Tau ThT inhib,Tau fibril FP,TR SRC2 fluor cs,GoLoco inh red,TRb SRC2 PPI,Tau fluor cs
CCN(c1ccccc1)S(=O)(=O)c1ccc2[nH]cc(C(=O)NC3CCCCC3)c(=O)c2c1,?,3.55µM*,-4.3%,/,-9.1%,?
CC(C)c1onc(-c2c(Cl)cccc2Cl)c1COc1ccc(/C=C/c2cccc(C(=O)O)c2)c(Cl)c1,/,/,-5.7%,/,?,/
CCOC(=O)c1cccc(NC(=O)Cn2c(=O)c3cccn3c3ccccc32)c1,?,12.6µM*,8.4%,/,6.2%,?
CCOC(=O)c1ccc(NC(=O)c2nc[nH]c2C(=O)N[C@@H](CC(C)C)C(=O)OCc2ccccc2)cc1,?,8.91µM*,-1.5%,-1.0%,-0.8%,-30.0%
CC(C)=NNc1nc(-c2ccccc2)cs1,0.8%,-3.3%,-1.4%,22.4%,6.0%,9.5%
CCOc1cc(/C=C(/C#N)C(=O)Nc2ccc(O)cc2)cc(Br)c1O,8.91µM*,13.4%,-16.7%,-4.0%,-0.5%,?
CN1CCc2c(sc3c2C(=O)NC(c2ccc(OC(=O)c4ccc(Cl)cc4)cc2)N3)C1 (configuration not stated),6.31µM*,-3.7%,-2.9%,/,-4.3%,-11.9%
CC/C(C)=N/Nc1nc(-c2cc3cccc(OC)c3oc2=O)cs1,17.8µM*,-4.8%,-10.1%,7.8%,1.9%,?
CCOC(=O)c1ccc(Nc2ncnc3ccc(C)cc23)cc1,0.2%,-4.3%,-1.7%,0.2%,3.6%,-8.2%
O=C(Nc1ccc(OCC(F)(F)C(F)F)c(C(F)(F)F)c1)c1ccccc1O,?,25.1µM*,1.3%,6.9%,6.5%,?
CCc1ccccc1NC(=O)Nc1cc(C(=O)NCc2ccc(C(C)C)cc2)ccc1N1CCCC1,6.1%,7.4%,-1.1%,/,7.0%,-1.7%
Nc1[nH]n(-c2ccccc2)c(=O)c1N=Nc1ccc2ncsc2c1,2.24µM*,?,-16.4%,-16.3%,2.2%,5.01µM*[quencher]
COc1ccccc1CNc1nc(-c2ccco2)nn1S(=O)(=O)c1ccc2ccccc2c1,-6.4%,?,1122µM*[quencher],/,-6.0%,-29.0%
Nc1cccc2c1C(=O)N(C(=O)/C=C/c1cccc(F)c1)C2=O,14.1µM*,?,-2.5%,-4.8%,3.3%,-15.7%
Cc1ccc(CS(=O)(=O)c2cn(CC(=O)N(C)c3ccccc3)c3ccccc23)cc1,-4.4%,8.3%,?,/,-2.0%,-6.3%
CN(C)c1ccc(CNC(=O)CCC(=O)N2Cc3ccccc3Oc3ncccc32)cc1,-13.1%,-12.1%,-22.0%,/,1.5%,-16.6%

# Source: PubChem
